{
  "source": "the supplement of paper PMC6518042",
  "data": [
    {"system": "Pectobacterium parmentieri SCC3193", "assay": "DuctApe activity index (growth/respiration on compound as sole nutrient source, blank-subtracted) (activity index (0-3)); higher = stronger utilization of the compound, active = 3 or more", "settings": "nutrient role (plate category): carbon", "protocol": "(§1)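 Biolog Phenotype Microarray plates PM1, PM2A (carbon), PM3 (nitrogen) and PM4 (phosphorus/sulfur) inoculated with P. parmentieri SCC3193 in M9-C minimal salts medium with Biolog dye A, and read in the OmniLog for 46 h. Each well was tested in triplicate and the experiment was run twice. DuctApe computed a blank-subtracted activity index (AV, 0-3) from the mean curves; growth is positive at AV >= 3 and negative at AV <= 2.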", "values": [
      {"smiles": "O=C(O)CCCCCCCCC(=O)O", "note": "[Sebacic acid]", "DuctApe activity index": "0 (inactive)"},
      {"smiles": "OC[C@H]1OC(O)[C@H](O)[C@@H](O)[C@@H]1O", "note": "(stereo partly drawn) [a-D-Glucose]", "DuctApe activity index": "3 (active)"},
      {"smiles": "CC(=O)N[C@H]1[C@H]([C@H](O)[C@H](O)CO)OC(O)(C(=O)O)C[C@@H]1O", "note": "(stereo not given in full) [N-Acetyl-Neuraminic acid]", "DuctApe activity index": "0 (inactive)"},
      {"smiles": "O=C(O)[C@]1(O)C[C@@H](O)[C@@H](O)[C@H](O)C1", "note": "[Quinic acid]", "DuctApe activity index": "0 (inactive)"},
      {"smiles": "N[C@@H](CCO)C(=O)O", "note": "[L-Homoserine]", "DuctApe activity index": "0 (inactive)"},
      {"smiles": "N[C@@H](Cc1c[nH]cn1)C(=O)O", "note": "[L-Histidine]", "DuctApe activity index": "0 (inactive)"},
      {"smiles": "C[C@H](N)C(=O)NCC(=O)O", "DuctApe activity index": "0 (inactive)"},
      {"smiles": "C[C@@H](O)[C@H](N)C(=O)O", "note": "[L-Threonine]", "DuctApe activity index": "0 (inactive)"},
      {"smiles": "CC(=O)CC(=O)O", "note": "[Acetoacetic acid]", "DuctApe activity index": "0 (inactive)"},
      {"smiles": "O=C(O)CC(O)C(=O)O", "note": "(racemic) [DL-Malic acid]", "DuctApe activity index": "3 (active)"},
      {"smiles": "O=c1[nH]cnc2c1ncn2[C@@H]1O[C@H](CO)[C@@H](O)[C@H]1O", "note": "[Inosine]", "DuctApe activity index": "1 (inactive)"},
      {"smiles": "CC(C)C[C@H](N)C(=O)O", "note": "[L-Leucine]", "DuctApe activity index": "1 (inactive)"},
      {"smiles": "OCC1(O)OC[C@@H](O)[C@H](O)[C@@H]1O", "note": "(stereo partly drawn) [D-Tagatose]", "DuctApe activity index": "0 (inactive)"},
      {"smiles": "OC[C@H]1O[C@@](CO)(O[C@H]2O[C@H](CO)[C@@H](O)[C@H](O)[C@H]2O)[C@@H](O[C@H]2O[C@H](CO)[C@@H](O)[C@H](O)[C@H]2O)[C@@H]1O", "note": "[D-Melezitose]", "DuctApe activity index": "0 (inactive)"},
      {"smiles": "O[C@@H]1[C@H](O)[C@H](O)CO[C@H]1O", "note": "[D-Ribose]", "DuctApe activity index": "3 (active)"},
      {"smiles": "C[C@H](O)[C@@H](N)C(=O)O", "note": "[D-Threonine]", "DuctApe activity index": "0 (inactive)"},
      {"smiles": "CSCC[C@H](N)C(=O)O", "note": "[L-Methionine]", "DuctApe activity index": "0 (inactive)"},
      {"smiles": "N[C@H](CO)C(=O)O", "note": "[D-Serine]", "DuctApe activity index": "0 (inactive)"},
      {"smiles": "NC(=O)CC[C@H](N)C(=O)O", "note": "[L-Glutamine]", "DuctApe activity index": "0 (inactive)"},
      {"smiles": "CCCC(=O)C(=O)O", "note": "[a-Keto-Valeric acid]", "DuctApe activity index": "0 (inactive)"},
      {"smiles": "N[C@@H](CCC(=O)O)C(=O)O", "note": "[L-Glutamic acid]", "DuctApe activity index": "2 (inactive)"}
    ]},
    {"system": "Pectobacterium parmentieri SCC3193", "assay": "DuctApe activity index (growth/respiration on compound as sole nutrient source, blank-subtracted) (activity index (0-3)); higher = stronger utilization of the compound, active = 3 or more", "settings": "nutrient role (plate category): nitrogen", "protocol": "as §1", "values": [
      {"smiles": "N[C@@H](CCO)C(=O)O", "note": "[L-Homoserine]", "DuctApe activity index": "0 (inactive)"},
      {"smiles": "N[C@@H](Cc1c[nH]cn1)C(=O)O", "note": "[L-Histidine]", "DuctApe activity index": "0 (inactive)"},
      {"smiles": "C[C@H](N)C(=O)NCC(=O)O", "DuctApe activity index": "0 (inactive)"},
      {"smiles": "C[C@@H](O)[C@H](N)C(=O)O", "note": "[L-Threonine]", "DuctApe activity index": "0 (inactive)"},
      {"smiles": "CSCC[C@H](NC(=O)CN)C(=O)O", "DuctApe activity index": "0 (inactive)"},
      {"smiles": "O=c1[nH]cnc2c1ncn2[C@@H]1O[C@H](CO)[C@@H](O)[C@H]1O", "note": "[Inosine]", "DuctApe activity index": "0 (inactive)"},
      {"smiles": "CC(C)C[C@H](N)C(=O)O", "note": "[L-Leucine]", "DuctApe activity index": "0 (inactive)"},
      {"smiles": "N[C@@H](Cc1ccc(O)cc1)C(=O)O", "note": "[L-Tyrosine]", "DuctApe activity index": "0 (inactive)"},
      {"smiles": "CSCC[C@H](N)C(=O)O", "note": "[L-Methionine]", "DuctApe activity index": "0 (inactive)"},
      {"smiles": "N[C@H](CO)C(=O)O", "note": "[D-Serine]", "DuctApe activity index": "0 (inactive)"},
      {"smiles": "NC(=O)CC[C@H](N)C(=O)O", "note": "[L-Glutamine]", "DuctApe activity index": "2 (inactive)"},
      {"smiles": "C[C@H](N)C(=O)N[C@@H](CCC(N)=O)C(=O)O", "DuctApe activity index": "1 (inactive)"},
      {"smiles": "N[C@@H](CCC(=O)O)C(=O)O", "note": "[L-Glutamic acid]", "DuctApe activity index": "1 (inactive)"},
      {"smiles": "Oc1nc(O)c2nc(O)[nH]c2n1", "note": "[Uric acid]", "DuctApe activity index": "0 (inactive)"},
      {"smiles": "N[C@@H]1C(O)O[C@H](CO)[C@@H](O)[C@@H]1O", "note": "(stereo partly drawn) [D-Mannosamine]", "DuctApe activity index": "2 (inactive)"}
    ]},
    {"system": "Pectobacterium parmentieri SCC3193", "assay": "DuctApe activity index (growth/respiration on compound as sole nutrient source, blank-subtracted) (activity index (0-3)); higher = stronger utilization of the compound, active = 3 or more", "settings": "nutrient role (plate category): phosphate & sulphur", "protocol": "as §1", "values": [
      {"smiles": "N[C@H](CS)C(=O)O", "note": "[D-Cysteine]", "DuctApe activity index": "1 (inactive)"},
      {"smiles": "CSCC[C@H](NC(=O)CN)C(=O)O", "DuctApe activity index": "1 (inactive)"},
      {"smiles": "CSCC[C@H](N)C(=O)O", "note": "[L-Methionine]", "DuctApe activity index": "1 (inactive)"},
      {"smiles": "CSC[C@H](N)C(=O)O", "note": "[S-Methyl-L-Cysteine]", "DuctApe activity index": "1 (inactive)"}
    ]}
  ]
}
